High-throughput results (PubChem)
Shown are actives, neighbours in structure and some others; about 1.2% of the full set was active somewhere.
Statin myotox sup = suppression of simvastatin myotoxicity | C2C12 myotubes + simvastatin, ATP luminescence, 48 h; scaled: DMSO 0, geranylgeraniol control 100 | rescue of ATP level, % at 7.49 µM | 0.78% of 330,000 active | AID 602340;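 active = mean ATP rescue above about 67%, or every replicate alone reaching that limit, limit read from the data, passing the limit was not always enough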;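 note: myotubes were challenged with 10 µM simvastatin during compound exposure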
NSD2 HMT inh = inhibitors of human histone methyltransferase NSD2. O96028. NSD2 peptide methylation, AlphaScreen, 120 min. inhibition, % at 12.5 µM. 0.54% of 310,000 active. AID 743445; in the data active = inhibition above about 50%
Target sequence (O96028 whole entry, looked up): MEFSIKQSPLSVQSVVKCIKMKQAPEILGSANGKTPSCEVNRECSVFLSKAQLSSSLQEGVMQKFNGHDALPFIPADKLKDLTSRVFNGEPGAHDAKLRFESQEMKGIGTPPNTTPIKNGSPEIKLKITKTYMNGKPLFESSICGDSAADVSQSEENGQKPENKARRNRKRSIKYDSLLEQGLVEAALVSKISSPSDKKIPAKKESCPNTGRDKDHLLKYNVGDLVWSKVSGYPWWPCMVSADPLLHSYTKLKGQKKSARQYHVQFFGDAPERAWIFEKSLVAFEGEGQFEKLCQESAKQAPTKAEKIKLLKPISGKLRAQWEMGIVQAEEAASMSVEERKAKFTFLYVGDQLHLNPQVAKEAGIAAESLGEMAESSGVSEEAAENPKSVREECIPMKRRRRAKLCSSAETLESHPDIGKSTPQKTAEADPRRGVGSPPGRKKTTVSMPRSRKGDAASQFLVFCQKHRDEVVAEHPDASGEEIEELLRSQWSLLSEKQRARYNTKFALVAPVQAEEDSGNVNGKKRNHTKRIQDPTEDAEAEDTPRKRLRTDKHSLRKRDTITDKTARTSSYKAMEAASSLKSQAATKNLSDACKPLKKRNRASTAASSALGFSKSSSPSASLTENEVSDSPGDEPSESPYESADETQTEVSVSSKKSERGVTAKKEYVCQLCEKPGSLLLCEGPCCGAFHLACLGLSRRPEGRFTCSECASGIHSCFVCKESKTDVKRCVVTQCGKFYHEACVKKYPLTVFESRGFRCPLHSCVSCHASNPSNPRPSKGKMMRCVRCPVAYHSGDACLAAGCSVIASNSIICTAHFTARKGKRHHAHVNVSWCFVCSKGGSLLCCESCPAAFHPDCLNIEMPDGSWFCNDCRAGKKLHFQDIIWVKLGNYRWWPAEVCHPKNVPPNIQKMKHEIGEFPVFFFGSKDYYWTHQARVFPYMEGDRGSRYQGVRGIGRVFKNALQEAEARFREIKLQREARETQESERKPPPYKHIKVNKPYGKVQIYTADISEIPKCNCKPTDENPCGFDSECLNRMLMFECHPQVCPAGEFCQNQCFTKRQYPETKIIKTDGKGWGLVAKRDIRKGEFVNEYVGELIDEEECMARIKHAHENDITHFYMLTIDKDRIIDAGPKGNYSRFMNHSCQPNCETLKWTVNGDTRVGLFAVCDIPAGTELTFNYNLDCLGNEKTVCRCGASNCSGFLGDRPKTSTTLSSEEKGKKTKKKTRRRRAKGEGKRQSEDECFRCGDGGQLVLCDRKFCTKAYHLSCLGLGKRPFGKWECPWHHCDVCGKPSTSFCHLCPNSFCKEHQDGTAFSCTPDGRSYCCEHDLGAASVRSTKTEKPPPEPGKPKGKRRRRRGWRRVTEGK
PglD inh = PglD (C. jejuni) enzyme inhibition. purified PglD enzyme, DTNB colorimetric CoA detection. inhibition, % at 12.5 µM. 0.098% of 360,000 active. AID 602405; in the data active = inhibition above about 16%, passing the limit was not always enough
miR-122 sensor = blocks miR-122 activity in Huh7 sensor cells; Huh7 miR-122 Renilla luciferase sensor, 48 h; neutral wells = 0, positive control = 100; activation (reporter increase), % at 12.5 µM; 0.3% of 340,000 active;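 active = mean replicate activation score at least 90 and every replicate individually at or above 90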;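 note: higher luciferase means less miR-122 activity so hits act as miR-122 inhibitors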
The depositor's hits bear a star; / = no result shown; [ ] = remark or other dose.

SMILES	Statin myotox sup	NSD2 HMT inh	PglD inh	miR-122 sensor
CCOC(=O)/C=c1\s/c(=C\c2c(OCC)ccc3ccccc23)c(=O)n1CC(=O)NCC1CCCO1 (configuration not stated)	/	0	/	1
Cc1csc(SCC(=O)Nc2cc(S(=O)(=O)N3CCCC3)ccc2Cl)n1	/	-4	3	5
CC(C)c1[nH]nc2c1C(C1C=CCCC1)C(C#N)=C(N)O2 (configuration not stated)	/	2	/	/
C[C@H](CO)N1C[C@H](C)[C@@H](CN(C)C(=O)Nc2ccc(F)cc2)Oc2c(NS(=O)(=O)c3ccccc3)cccc2C1=O	-21	/	5	128*[16.7 µM]
c1ccc2c(c1)CCOC2CNCCCN1CCCCC1 (configuration not stated)	91*	16	-1	6
Cc1csc(SCC(=O)Nc2cccc(S(=O)(=O)N3CCCC3)c2)n1	136*	-2	-1	-3
CC(=O)Nc1ccc(NC2=C(Cl)C(=O)c3ccccc3C2=O)cc1	/	-7	/	/
Cc1ccc(S(=O)(=O)Nc2ccc3c(c2)C(=O)N([C@@H](C)CO)C[C@@H](C)[C@H](CN(C)Cc2ccc(Cl)c(Cl)c2)O3)cc1	95*	/	0	0[16.7 µM]
Cc1ccc(C)c(/C=N/NC(=S)NCCc2ccccc2)c1	133*	1	2	-3
COc1ccccc1CNC(=O)C[C@H]1C=C[C@@H](NC(=O)CN(C)C)[C@@H](CO)O1	-3	/	0	/
CC[n+]1c(/C=C/Nc2ccccc2)oc2ccc(OC)cc21	/	-4	/	/
CCCCOc1ccccc1C1CC(=O)NC2=C1C(=O)CCC2 (configuration not stated)	/	1	1	109*
O=C(/C=C/c1ccccc1)Nc1cccnc1Oc1ccccc1F	94*	-1	0	5
C/C=C/c1cnc2c(c1)C(=O)N([C@@H](C)CO)C[C@@H](C)[C@H](CN(C)C(=O)c1cccc(F)c1)O2	1	/	1	/
Clc1ccc(-c2nnc(C3CCCCC3)o2)cc1	123*	-3	-2	-3
O=C(O)C1CCCCC1C(=O)Nc1ccccn1 (configuration not stated)	105*	2	4	-3
CCc1ccc(OC)c(S(=O)(=O)Nc2ccccc2C)c1	-2	2	-4	115*
COc1ccc(C#Cc2ccc3c(c2)O[C@@H](CN(C)C(=O)c2ccccn2)[C@@H](C)CN([C@@H](C)CO)S3(=O)=O)cc1	22	/	-1	8[16.7 µM]
C[C@@H]1CN([C@H](C)CO)C(=O)Cc2cc(NS(C)(=O)=O)ccc2O[C@@H]1CN(C)Cc1ccc(Cl)c(Cl)c1	108*	/	-7	-5[16.7 µM]
COc1ccc(-c2nn(-c3ccccc3)cc2CO)cc1	99*	32	3	-10
CN1C(=O)c2cc(NC(=O)c3ccc(F)c(F)c3)ccc2OC[C@@H]2O[C@@H](CC(=O)N[C@@H]3CCN(Cc4ccccc4)C3)CC[C@@H]21	9	/	3	/
C[C@@H]1CN([C@H](C)CO)C(=O)c2cccc(NS(=O)(=O)c3cccs3)c2O[C@H]1CN(C)C(=O)Nc1ccc(C(F)(F)F)cc1	73*	/	-5	2[16.7 µM]
CCOC(=O)/C=c1\s/c(=C\c2ccc3c(c2)OCCO3)c(=O)n1CC(=O)NCC1CCCO1 (configuration not stated)	110*	/	4	2
COc1ccc(-c2nn(-c3ccccc3)cc2N)cc1	/	63*	/	/
CC(NC(=O)c1cc(Br)ccc1Br)c1ccccc1 (configuration not stated)	/	-1	/	/
SMILES	Statin myotox sup	NSD2 HMT inh	PglD inh	miR-122 sensor
COc1ccc(NC(=O)Nc2cccc3c2O[C@@H](CN(C)C)[C@H](C)CN([C@H](C)CO)C3=O)cc1	17	/	4	-5[16.7 µM]
O=C(CSc1nc(-c2ccccc2)c(-c2ccccc2)o1)Nc1nncs1	102*	1	-6	1
Cn1nnc(-c2ccc(OCc3ccccc3F)cc2)n1	-13	14	-2	0
CCOc1cccc(C2C(C(=O)c3ccco3)=C(O)C(=O)N2Cc2ccncc2)c1 (configuration not stated)	122*	0	-4	-4
CCN(CC)Cc1c(O)ccc2c1O/C(=C\C=C\c1ccccc1)C2=O	106*	/	-12	278*
COC(=O)c1cnn(-c2ccc(F)cc2F)c1/C=N/NC(=S)Nc1ccc(Cl)cc1	/	1	/	/
CC(C)(C)c1ccc(Cc2nnc(SCC(=O)Nc3ccccc3F)[nH]c2=O)cc1	/	-2	/	/
C[C@@H]1CN([C@H](C)CO)C(=O)c2cc(NC(=O)Nc3ccccc3)ccc2O[C@@H](C)CCCCO[C@@H]1CN(C)Cc1ccc(Cl)c(Cl)c1	117*	/	-3	-3[16.7 µM]
CCCN(C)C[C@H]1OCCCC[C@H](C)Oc2ccc(NC(=O)CCCN(C)C)cc2C(=O)N([C@H](C)CO)C[C@@H]1C	-3	/	/	2[16.7 µM]
CSc1ccc(/C=C(/NC(=O)c2ccccc2)C(=O)NCCCn2ccnc2)cc1	-2	-2	13	113*
Cc1cccc(-c2nnc(-c3cccc4ccccc34)o2)c1	-3	-3	-2	146*
COc1ccc(NC(=O)Nc2cccc3c2O[C@@H](CN(C)Cc2ccc4c(c2)OCO4)[C@H](C)CN([C@H](C)CO)C3=O)cc1	4	/	4	22[16.7 µM]
COc1ccc(C2C(C(=O)OCC(=O)Nc3ccc(C)cc3)CCC(=O)N2c2ccc(OC)cc2)cc1 (configuration not stated)	95*	3	8	0
COc1cccc(C(c2nnnn2CCc2ccccc2)N2CCN(c3ccccc3)CC2)c1OC (configuration not stated)	-10	-1	-4	27
Cc1nn(C)cc1NC(=O)C[C@@H]1CC[C@H]2[C@@H](COc3ccc(NC(=O)Nc4cccc(Cl)c4)cc3C(=O)N2C)O1	-31	/	-2	-48[16.7 µM]
CCOc1ccc(OCCOCCOc2c(Cl)cccc2Cl)cc1	133*	-3	0	-3
Cc1ccc(S(=O)(=O)Nc2ccc3c(c2)CC(=O)N([C@H](C)CO)C[C@@H](C)[C@H](CN(C)C(=O)NC(C)C)O3)cc1	20	/	-11	2[16.7 µM]
C[C@@H]1CN([C@H](C)CO)C(=O)Cc2cc(NC(=O)CCCCCC(=O)Nc3ccccc3N)ccc2O[C@H]1CN(C)Cc1ccc(-c2ccccc2)cc1	135*	/	-1	-6[16.7 µM]
C[C@@H]1CN([C@H](C)CO)C(=O)Cc2cc(NC(=O)Cc3cn(C)c4ccccc34)ccc2O[C@@H]1CN(C)S(=O)(=O)c1ccc(Cl)cc1	48	/	/	0[16.7 µM]
C[C@H]1CN([C@@H](C)CO)C(=O)Cc2cc(NC(=O)CCCCCC(=O)Nc3ccccc3N)ccc2O[C@H]1CN(C)CC1CCCCC1	147*	/	1	6[16.7 µM]
COc1ccccc1CNC(=O)c1ccc(CS(=O)(=O)c2ccc(Cl)cc2)o1	/	-5	/	/
CCc1nnc(N/N=C/c2ccc(-c3ccc([N+](=O)[O-])cc3)o2)n1N	7	11	/	-1
CC(C)NC(=O)Nc1ccc2c(c1)C(=O)N([C@@H](C)CO)C[C@H](C)[C@@H](CN(C)S(=O)(=O)c1cn(C)cn1)OCCCC[C@@H](C)O2	/	/	0	3[16.7 µM]
